Results taken from publication PMC12136788.
Over roughly 24,000 sequences, “enrichment r” has its median near 0.99; the highest 2% begin near 3.7. Only a selection was taken, and the highest values are over-represented in it overall.

T1: UNK ZnF1-3 (human, UniProt Q9C0B0 31-174)
T1 sequence: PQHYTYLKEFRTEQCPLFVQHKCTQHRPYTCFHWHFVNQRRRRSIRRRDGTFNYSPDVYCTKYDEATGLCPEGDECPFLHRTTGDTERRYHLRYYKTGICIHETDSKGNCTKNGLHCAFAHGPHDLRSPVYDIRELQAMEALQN

B1: chr16:11966626:11966627:-_ENSG00000103342_ENST00000563468|hu_hu|FALSE|FALSE (ssRNA)
RNA: GGGAGUUCUACAGUCCGACGAUCUUGUAACAUGUGCACACACACUCGCACACUCAGAAUGAUCUGCCUGGGGGAAAAAUACUAAAUAUGCCUAAGGGGAAAAUGAAAAAUAAAAAAAUUCCUGUAGGUUUUCAUUAUUGUAGGCAACAGAGGAUUGAGCAUCA
B2: chr4:144460044:144460045:+_ENSG00000153147_ENST00000283131|hu_mus|hu_hu_hu_mus_False|18_68 (ssRNA)
RNA: GGGAGUUCUACAGUCCGACGAUCACGGUCCAUAGCCUGAAGAUCAACUUGCGGAUUCCAAUCUGAGUCAUACAAAAUGACUACAUCAGCAGUUGCAAGAUUGAUGCCCAGACCACCAGCACGCGUGCUUAGCAUAAAUACAAACAACAGAGGAUUGAGCAUCA
B3: 47062174_47062422_1437_CDS_ENSG00000130985_ENST00000335972|human|control|control (ssRNA)
RNA: GGGAGUUCUACAGUCCGACGAUCGACCUCUUUGUCCUCAGGGAGACACUCAAGGGCAUCAAAGUAUAGCCACUGCAUGAUGGGCAUGAACUUCCCGGAGCAGGCCUUCAUGACUUCCUGGGCAGCCAGGCCCCCAAUGAAGGCCAACAGAGGAUUGAGCAUCA
B4: 44991723_44991843_1432_CDS_ENSMUSG00000038518_ENSMUST00000173246|mouse|control|control (ssRNA)
RNA: GGGAGUUCUACAGUCCGACGAUCCUGAGCAGACCGAUGCGAAGGGGGAGGUUGGUGGUUGGCAGCAAGUCCCUUGGCAGAGGAAGCCGCAGCCGAGGCGGCCGUGGGCUGAGCCCCUGAAGCCUGUUCUCUCCGGCUGUCUGCCAACAGAGGAUUGAGCAUCA
B5: 98346538_98346658_211_5pUTR_ENSG00000077147_ENST00000371142|human|control|control (ssRNA)
RNA: GGGAGUUCUACAGUCCGACGAUCCAGCCACAGCGCGGCGGCCGCCGCCACGCCAAGAGCGCCAGGCAGCGGCCUCAUCCUCCGCGCCCCUCCGGCCCGGAGCCGGCUCACCGACUCCUCCUCCCGCCGCCGCCUCCUCCGCCGCAACAGAGGAUUGAGCAUCA
B6: chr6:35489678:35489679:-_ENSMUSG00000029840_ENSMUST00000031866|mus_hu|FALSE|FALSE (ssRNA)
RNA: GGGAGUUCUACAGUCCGACGAUCAGAAGAUGAGGAGGCGGUGGCAGCAGCAAGCGGAUGCCGCCGGGCGAGAGGGAGGCAGGGCCGCGCGAAGCCGGAGAGGAGAAGAAGAGAAGGAGGGUUAGGCUGCCAGGCGGGCGAGGCCAACAGAGGAUUGAGCAUCA
B7: 62352434_62352554_269_CDS_ENSMUSG00000018509_ENSMUST00000018653|mouse|control|control (ssRNA)
RNA: GGGAGUUCUACAGUCCGACGAUCCUGCUCCCCCAGGUCGAGCGCCGACACCGAGGCGGCGGGGGUGACCGCCGGCGGUGGCUCCUCGGCGGCCGCCUCCUGGGCCCGCGGCGGUGGCUUGGGCCGCGGCUUUGCCGACGGCUGCAACAGAGGAUUGAGCAUCA
B8: chr7:133967480:133967481:+_ENSMUSG00000058966_ENSMUST00000079423|mus_mus|FALSE|FALSE (ssRNA)
RNA: GGGAGUUCUACAGUCCGACGAUCAGGGAGUUGGAGGUGAAGAAGGGAUUGCCAAGCCAGAAAGGGAGAGAGAAAGAGGGAGGGGGAGGCACAAAGGGGCCAGGGCGGGGACAGGAUGGGACAAGAGGACCAGUUCAGGGCAAGCAACAGAGGAUUGAGCAUCA
B9: chr9:123912698:123912699:+_ENSG00000119397_ENST00000373850|hu_hu|FALSE|FALSE (ssRNA)
RNA: GGGAGUUCUACAGUCCGACGAUCAUGGUGUUCAGGGACGUUGCAAUGCAGCACACCCAUAGGGAUGAAGGGGAUGGAGAAGUUGGGGGGUGGAGGCCCAUACACCAUGGGGGCCCCAGCAGGAGGUGGGCCAUAAACAACAGUCAACAGAGGAUUGAGCAUCA
B10: 132387670_132387790_77_5pUTR_ENSG00000170606_ENST00000304858|human|control|control (ssRNA)
RNA: GGGAGUUCUACAGUCCGACGAUCGGUACUGCAACCGAGAGCGCUGCUCAGGCCGGCUCCGGCUCAGUGGCCGCAGAGGAGGCGCCGGUAGCGGGGGCGGAGAAGAUCUCGAAAGAUCUCGUUGCGACGAGAGCGGAGCCGCAGCAACAGAGGAUUGAGCAUCA
B11: chr6:30691630:30691631:+_ENSG00000196230_ENST00000327892|hu_hu|FALSE|FALSE (ssRNA)
RNA: GGGAGUUCUACAGUCCGACGAUCAGCUCGAUACUGCUGGCUUCCACGGCUGGUGAGAGGGGCAAAGCCAGGCAUAAAGAAAUGGAGACGUGGGAAGGGGACCAUGUUGACUGCCAACUUGCGGAGGUCAGCAUUGAGCUGGCCCAACAGAGGAUUGAGCAUCA
B12: 126416003_126416123_291_3pUTR_ENSMUSG00000078429_ENSMUST00000105256|mouse|control|control (ssRNA)
RNA: GGGAGUUCUACAGUCCGACGAUCAGGCGGCCUGCACAGAGGGCGGGCGGGCCAGGCGGCGGCUUCCCCGGUGCCCCCAGCCCCGAUCCCCCGGUGGCAGCUCCGGGCUCCUCAGUUUGGGUCCAACAUGGAGAAUCCGGAGCGCAACAGAGGAUUGAGCAUCA
B13: chr2:180329438:180329439:+_ENSMUSG00000049401_ENSMUST00000029087|mus_hu|FALSE|FALSE (ssRNA)
RNA: GGGAGUUCUACAGUCCGACGAUCCUCUGAGGCACUCUGAGGGCCUGGCUCUGUGGGCGGCUGCUCCCGCCGGCUCAGCUCCAGCUUCCUCUUCUUGCUCUCUUUGGGGCUUAAGGGCUCCGGCCUAUCUUCCCCGUGGCCCCCCAACAGAGGAUUGAGCAUCA
B14: 91300164_91300284_179_3pUTR_ENSMUSG00000038459_ENSMUST00000117085|mouse|control|control (ssRNA)
RNA: GGGAGUUCUACAGUCCGACGAUCCCGCCGGGGCGGGCGCGGGGGUCGCCGCGGGAGCGGGCGCGCGCUGCUCGGGCGCCAGCACCGUGUAGGUGGGUUCGGGCGGCAGGAAGGCCAGCUUGGCGGCGAUGCGGCUCGGACAAGCAACAGAGGAUUGAGCAUCA
B15: 86322860_86322980_198_3pUTR_ENSG00000135018_ENST00000376395|human|control|control (ssRNA)
RNA: GGGAGUUCUACAGUCCGACGAUCCUUCCUCCUCCCUGCCCCUUCCCCCACGUCCCUUCGCCGGCGCCGCGCGGAGCACGCCGGGUAACGCGCCUGGCGGCGUCGCCGAGUCAUCCCCGGCUGGCGCGACUUUGAGCUCAGCCUCAACAGAGGAUUGAGCAUCA

biological target: T1, UNK ZnF1-3; assay: nsRBNS (natural sequence RNA bind-n-seq); RBNS binding buffer (assumed for nsRBNS): 25 mM Tris pH 7.5, 150 mM KCl, 3 mM MgCl2, 0.01% Triton X-100, 500 ug/ml BSA, 20 U/ml SUPERase-In, 4 C; UNK is unkempt and MSI1 is Musashi-1; names of the RNAs are library labels; protein concentration not given here; high values mean tight binding

| Binder | binding signal [enrichment R] |
| --- | --- |
| B1 | 3.28 |
| B2 | 1.01 |
| B3 | 1.06 |
| B4 | 1.39 |
| B5 | 5.42 |
| B6 | 3.69 |
| B7 | 4.47 |
| B8 | 5.53 |
| B9 | 1.48 |
| B10 | 1.09 |
| B11 | 1.75 |
| B12 | 2.26 |
| B13 | 0.81 |
| B14 | 0.777 |
| B15 | 0.759 |
